{"source": "PubChem BioAssay (NCATS)", "note": "Records with an inconclusive call do not appear. Entries that show only a call come without a potency. The source made the active and inactive calls. The call rests on the fitted dose curve."}
{"target": "Vitamin D3 receptor (Homo sapiens) (UniProt P11473)", "sequence (P11473 whole entry, looked up)": "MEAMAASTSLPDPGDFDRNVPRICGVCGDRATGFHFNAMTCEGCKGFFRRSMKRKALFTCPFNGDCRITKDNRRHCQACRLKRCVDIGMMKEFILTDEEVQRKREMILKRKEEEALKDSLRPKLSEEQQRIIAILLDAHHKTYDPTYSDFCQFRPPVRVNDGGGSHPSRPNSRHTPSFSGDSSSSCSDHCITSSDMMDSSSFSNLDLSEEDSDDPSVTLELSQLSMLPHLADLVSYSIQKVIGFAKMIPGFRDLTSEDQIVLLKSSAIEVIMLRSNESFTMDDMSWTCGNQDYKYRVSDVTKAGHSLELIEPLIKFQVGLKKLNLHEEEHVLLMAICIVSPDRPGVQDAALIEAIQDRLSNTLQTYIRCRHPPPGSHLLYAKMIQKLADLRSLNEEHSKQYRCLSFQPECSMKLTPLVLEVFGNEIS", "assay": "qHTS assay for small molecule agonists of vitamin D receptor signaling (AID 588543)", "conditions": "HEK293T VDR-UAS-bla, beta-lactamase ratio, 16 h; series mostly up to 76.8 µM", "description": "NIH Chemical Genomics Center [NCGC]\nU.S. Environmental Protection Agency [EPA]\nNational Institutes of Environmental Health Sciences [NIEHS]\nNational Toxicology Program [NTP]\nThe Vitamin D receptor (VDR) is a member of nuclear hormone receptor superfamily and it plays a critical role in calcium homeostasis and bone metabolism. It plays a role in inducing cell differentiation, inhibiting cell growth and in thrombogenicity. So, VDR that mediates these effects represents a pharmacological target in prevention and treatment of hyperproliferative malignancies, such as cancer and psoriasis, cardiovascular, immunological, inflammatory and renal diseases etc.\nNCGC Assay Protocol Summary\nUsing a beta-lactamase reporter-gene under control of Vitamin D receptor (VDR) response element, a cell-based assay [GeneBLAzer (VDR -UAS-bla assay developed by Invitrogen] was used to measure VDR ligands signaling. GeneBLAzer VDR -UAS-bla HEK293T cells were used with assay medium containing 2% charcoal-stripped FBS. The assay was performed in clear bottom black Greiner 1536-well plates. 1-alpha,25-Dihydroxy vitaminD3 was used as a positive control in the screen. Library compounds were measured for their ability to stimulate the reporter gene activity. Compounds were screened in a titration series in 1536-well format. The fluorescence intensity (405 nm excitation, 460/530 nm emission) was measured using an EnVision plate reader. Data was normalized relative to 1-alpha,25-Dihydroxy vitaminD3 control (50 nM, 100%) and DMSO only wells (basal, 0%). Concentration-response titration points for each compound were fitted to the Hill equation yielding concentrations of half-maximal stimulation (EC50) and maximal response (efficacy) values.\nqHTS protocol for VDR beta-lactamase assay in agonist mode\n[Step] [Parameter] [Value] [Description]\n1. Reagent; 6 uL; 2000 cells/well\n2. Incubation; 37 C for 5 hrs\n4. Controls (1-alpha,25-Dihydroxy vitaminD3); 23 nL,\n- Final concentrations of 50 nM and 15 nM in two columns\n5. Incubation; 37 C for 16 hrs\n6. Detection reagent; 1 uL of CCF4-dye\n7. Incubation; RT for 2 hrs\n8. Detection; Fluorescence; Envision plate reader"}
{"smiles": "CCNC(=S)NCC", "Potency": "inactive"}
{"smiles": "Nc1cc([N+](=O)[O-])ccc1O", "Potency": "inactive"}
{"smiles": "O=CC(=O)c1ccccc1", "Potency": "inactive"}
{"smiles": "C=CC(=O)OCCCCCCOC(=O)C=C", "Potency": "inactive"}
{"smiles": "O=C=Nc1ccc(Cl)c(Cl)c1", "Potency": "inactive"}
{"smiles": "Cc1ccc(C(=O)O)cc1[N+](=O)[O-]", "Potency": "inactive"}
{"smiles": "N[C@@H](Cc1ccccc1)C(=O)O", "Potency": "inactive"}
{"smiles": "Cc1ccccc1OCC1CO1", "note": "(stereo not given)", "Potency": "inactive"}
{"smiles": "CC(=O)CC(=O)Nc1ccccc1", "Potency": "inactive"}
{"smiles": "Cc1c(N)cccc1Cl", "Potency": "inactive"}
{"smiles": "CC(=O)c1ccc(Cl)c(Cl)c1Cl", "Potency": "inactive"}
{"smiles": "Clc1nc2ccccc2nc1Cl", "Potency": "inactive"}
{"smiles": "c1ccc2c(c1)ccc1ccccc12", "Potency": "inactive"}
{"smiles": "CCN(CC)c1ccc2c(C)cc(=O)oc2c1", "Potency": "44.7 µM (active)"}
{"smiles": "Oc1ccc2c(c1)OCO2", "Potency": "inactive"}
{"smiles": "c1c[nH]cn1", "Potency": "inactive"}
{"smiles": "CC(CCC(=O)O)(c1ccc(O)cc1)c1ccc(O)cc1", "Potency": "inactive"}
{"smiles": "S=C(NC1CCCCC1)NC1CCCCC1", "Potency": "inactive"}
{"smiles": "Nc1ccc(-c2ccc(N)c(O)c2)cc1O", "Potency": "inactive"}
{"smiles": "O=C(O)c1ccc([N+](=O)[O-])cc1", "Potency": "inactive"}
{"smiles": "OCC(CBr)(CBr)CBr", "Potency": "inactive"}
{"smiles": "OC1CCCCC1", "Potency": "inactive"}
{"smiles": "C=CC(C)(O)CCCC(C)CCCC(C)CCCC(C)C", "note": "(stereo not given)", "Potency": "inactive"}
{"smiles": "O=c1[nH]ncc2ccccc12", "Potency": "inactive"}
{"smiles": "C=Cc1cccc(C)c1", "Potency": "inactive"}
{"smiles": "Nc1cc(C(=O)O)c(O)c(S(=O)(=O)O)c1", "Potency": "inactive"}
{"smiles": "CC(C)OCC1CO1", "note": "(stereo not given)", "Potency": "inactive"}
{"smiles": "c1ccncc1", "Potency": "inactive"}
{"smiles": "Nc1cnn([C@@H]2O[C@H](CO)[C@@H](O)[C@H]2O)c(=O)n1", "Potency": "inactive"}
{"smiles": "C=CC1CO1", "note": "(stereo not given)", "Potency": "inactive"}
{"smiles": "CCCCCCCCC1CO1", "note": "(stereo not given)", "Potency": "inactive"}
{"smiles": "c1cc2c3c(c1)ccc1cccc(c13)C2", "Potency": "inactive"}
{"smiles": "c1ccc(CSCc2ccccc2)cc1", "Potency": "inactive"}
{"smiles": "Oc1ccc(O)c2c(O)cccc12", "Potency": "inactive"}
{"smiles": "CCCCOC(=O)COc1ccc(Cl)cc1Cl", "Potency": "inactive"}
{"smiles": "NC(=O)Nc1nc2ccccc2[nH]1", "Potency": "inactive"}
{"smiles": "CN(C)c1ccc(Cc2ccc(N(C)C)cc2)cc1", "Potency": "inactive"}
{"smiles": "CC(C)S", "Potency": "inactive"}
{"smiles": "Cc1cccnc1", "Potency": "inactive"}
{"smiles": "CC1=C(/C=C/C(C)=C/C=C/C(C)=C/C=O)C(C)(C)CCC1", "Potency": "inactive"}
